The values that follow come from PubChem BioAssay (Tox21).

Values without a mark were called inactive. Calls come from the whole dose curve.
% is set by controls: 0 for no effect and ±100 for the full control effect.

A short description of this assay: G protein-coupled receptor (GPCR) small molecule agonists, calcium flux assay: HEK293 wild type cell line counter screen (AID 1920065). The settings on record: HEK293 WT calcium flux, fluorescence, agonist mode; series mostly up to 57.6 µM; activation: at the top concentration. From the text: U.S. Tox21 Program National Center for Advancing Translational Sciences [NCATS] Division of Preclinical Innovation [DPI] U.S. Environmental Protection Agency [EPA] National Institutes of Environmental Health Sciences [NIEHS] National Toxicology Program [NTP] U.S. Food and Drug Administration [FDA] Assay overview: The increased intracellular calcium release that occurred upon G protein-coupled receptor (GPCR) activation led to the frequent use of calcium flux assays to detect GPCR activation. For the purpose of studying and screening compounds that may activate GPCR, receptor-overexpressing models were typically generated using Hek293 wild-type (WT) cells. In order to eliminate the compounds that may have induced calcium release for non-specific activation, a counter-assay utilizing calcium flux on Hek293 WT cells was performed. The data were formulated in order to serve as a control for any calcium flux detection utilizing Hek293 cells with either GPCR overexpression or gene modification. The procurement of Hek293 WT cells from ATCC. Fluorescence intensity can be utilized to determine the activation of the compound in a calcium flux assay. As a counter control, this cell line was utilized to screen the Tox21 10K compound library.
Assay Protocol Summary: Hek293 cells were dispensed at 1500cells/4uL/well in 1536-well black wall/clear bottom plates using a multidrop dispenser. After the assay plates were incubated at a 37 C/5% CO2 incubator for 18 hours, 4 uL of Calcium Dye Solution was added to each well. The plates were incubated at 37 C for 1 hour. For agonist mode, 23 nL of compounds dissolved in DMSO, positive control (ATP) or DMSO only was transferred to the assay plate by a pin tool station. The fluorescence intensity in the plates was measured using FDSS 7000EX kinetic plate reader with a filter set of Ex/Em=480/540 for 3 min at 1 sec intervals. Each test compound was measured at 15 concentrations and in triplicates.
For orientation: Calcium assays in cells follow changes in intracellular calcium, usually with a dye or a luminescent sensor.
For the molecule `NCCCNCCSP(=O)(O)O`, the activation was -0.178% [at 5.23 µM].

For `O=C(Nc1ccc2c(O)c(N=Nc3ccc(N=Nc4ccc(S(=O)(=O)O)cc4)cc3)c(S(=O)(=O)O)cc2c1)c1ccccc1`, the “activation” value is -2.72%.

For `CCCc1nn(C)c2c(=O)[nH]c(-c3cc(S(=O)(=O)N4CCN(C)CC4)ccc3OCC)nc12`, the “activation” value is -0.159% [at 26.5 µM].

Consider `c1ccc(C(O[C@H]2CCCN(CCc3ccc4c(c3)OCO4)C2)c2ccccc2)cc1`, for which the “activation” value is -0.0244% [at 26.5 µM].

For `CC(C)(C)N(CCO)CCO`, the “activation” value is 0.0537%.

For `CCCC(c1cc(C(C)(C)C)c(O)cc1C)c1cc(C(C)(C)C)c(O)cc1C`, the “activation” value was 1.29%.

Take `OCCCCC(O)CO` (stereo not given): the “activation” value was -0.153%.

For the molecule `Cc1ccnc(N)c1`, the “activation” value is 0.658%.

`COc1cc2nc(N3CCN(C(=O)C4CCCO4)CC3)nc(N)c2cc1OC` (stereo not given): the “activation” value was -1.11% [at 26.5 µM].

As for `Cc1cc(C)c(NC(=O)CN(CC(=O)O)CC(=O)O)c(C)c1Br`, the “activation” value was 0.268% [at 26.5 µM].

Regarding `NC(Cc1ccc(Cl)cc1)C(=O)O` (stereo not given), the activation is 1.18% [at 0.217 µM].

As for `COc1cccc(O)c1`, the “activation” value is 0%.

Consider `CCc1nnc(NS(=O)(=O)c2ccc(N)cc2)s1`, for which the “activation” value was 0.412% [at 26.5 µM].

For the molecule `CCCc1nc2c(C)cc(-c3nc4ccccc4n3C)cc2n1Cc1ccc(-c2ccccc2C(=O)O)cc1`, the “activation” value was -1.75% [at 26.5 µM].

Take `O=[N+]([O-])c1cc(Cl)c(Cl)c(Cl)c1Cl`: the “activation” value was -0.304%.

Turning to `COc1cc(NS(=O)(=O)c2ccc(N)cc2)nc(OC)n1`, the “activation” value was -0.325% [at 26.5 µM].

Regarding `O=Cc1c(Cl)cccc1Cl`, the “activation” value was 0.153%.

In the case of `O=CN1CCOCC1`, the “activation” value is -0.0386%.

For `CC(NN)c1ccccc1` (stereo not given), the activation is -1.16% [at 11.8 µM].

For the molecule `CCOC(=O)c1ccccc1O`, the “activation” value is -0.911% [at 26.5 µM].

`Nc1cccc(S(=O)(=O)c2cccc(N)c2)c1`: the “activation” value is -0.127%.

With `CCOC(=O)CCCCCCCCC(=O)OCC`, the “activation” value is -0.0651%.

For the molecule `C/C=C(/C(=C/C)c1ccc(OC(C)=O)cc1)c1ccc(OC(C)=O)cc1`, the “activation” value is -1.15% [at 26.5 µM].

As for `NS(=O)(=O)c1cc2c(cc1Cl)CN(C1CCCCC1)C2=O`, the “activation” value is -0.148% [at 26.5 µM].

For `CCOC(=O)CC(=O)c1cc(F)c(Cl)nc1Cl`, the “activation” value is -1.39%.

Turning to `C[C@H](CCC(=O)O)[C@H]1CC[C@H]2[C@@H]3[C@H](O)C[C@@H]4C[C@H](O)CC[C@]4(C)[C@H]3C[C@H](O)[C@]12C`, the “activation” value is 0.175% [at 26.5 µM].

`CC1=C2[C@H](/C=C(\C)C(=O)O)CC[C@@H](C)[C@H]2CC1`: the “activation” value was -0.118%.

`CC(C)OC(=O)C(C(=O)OC(C)C)=C1SC=CS1`: the “activation” value was -0.337% [at 26.5 µM].

As to `CCOCCOCCOC(C)=O`, the “activation” value is -0.53%.

Take `Oc1c(I)cc(I)c2cccnc12`: the “activation” value was -0.164% [at 26.5 µM].

For `CC(=O)Oc1cc(C(C)C)c(OCCN(C)C)cc1C`, the “activation” value was 1.23% [at 26.5 µM].

As for `CC(=O)O[C@@H]1CC2CCC1(C)C2(C)C` (stereo not given in full), the “activation” value was 1.33%.

For the molecule `COc1cc2c(N3CCN(C(=O)Nc4ccc(OC(C)C)cc4)CC3)ncnc2cc1OCCCN1CCCCC1`, the “activation” value is 0.131% [at 26.5 µM].

`C1CC(COCC2CO2)CCC1COCC1CO1` (stereo not given): the “activation” value was -0.0444%.

With `CC1=CC(=O)CC(C)(C)C1(O)/C=C/C(C)=C\C(=O)O` (stereo not given), the “activation” value was -0.0469%.

Take `ClC(Cl)(Br)Br`: the “activation” value is 0.559%.

As for `CCN1CCC[C@H]1CNC(=O)c1cc(S(N)(=O)=O)ccc1OC`, the “activation” value is 1.4% [at 26.5 µM].

As for `CC(C)C/C=C(\C=O)c1ccccc1`, the “activation” value is 0.185%.

For the molecule `O=C1[C@H](CC[C@H](O)c2ccc(F)cc2)[C@@H](c2ccc(O)cc2)N1c1ccc(F)cc1`, the “activation” value is 1.33% [at 26.5 µM].

Take `NC1CCN(c2cccc(Cl)n2)CC1`: the “activation” value was -0.235% [at 26.5 µM].
